According to PubChem BioAssay (NCI):
The panel holds about 83,000 compounds, 20% with a hit somewhere; the sample as a whole holds those more often.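 Single-dose data. Exposure time 48 hours. Values below 10 considered active.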 Active and inactive are the calls of the source.

Experiments:
Test in all cases: NCI-60 one-dose screen, 48 h (100 = growth as untreated, 0 = no growth, -100 = all killed)
Conditions in all cases: 10 µM unless noted
HCT-15 colon = test system: HCT-15 colon
HT29 colon = test system: HT29 colon
SNB-75 CNS = test system: SNB-75 CNS
SNB-19 CNS = test system: SNB-19 CNS
U251 CNS = test system: U251 CNS
PC-3 prostate = test system: PC-3 prostate
SK-MEL-5 melanoma = test system: SK-MEL-5 melanoma
UACC-62 melanoma = test system: UACC-62 melanoma
LOX IMVI melanoma = test system: LOX IMVI melanoma
SK-MEL-28 melanoma = test system: SK-MEL-28 melanoma

Measured: growth

CCCCCc1ccc(S(=O)(=O)Nc2cc(-c3csc(NC(=O)CN4CCN(CCO)CC4)n3)ccc2OC)cc1
active: HCT-15 colon -9.25% | HT29 colon 4.51% | U251 CNS 2.41% | SK-MEL-5 melanoma -88.8% | UACC-62 melanoma -32.9% | LOX IMVI melanoma -82.5% | SK-MEL-28 melanoma -60.5%
inactive: SNB-75 CNS 92.6% | SNB-19 CNS 31% | PC-3 prostate 48%

C=CCn1c(SCC(=O)Nc2ccc(C(=O)/C=C/c3cc(OC)c(OC)c(OC)c3)cc2)nnc1-c1c[nH]c2ccccc12
active: HCT-15 colon -20.3% | HT29 colon -57.2% | U251 CNS 8.96% | LOX IMVI melanoma -65.1%
inactive: SNB-75 CNS 91.2% | SNB-19 CNS 21.7% | PC-3 prostate 40.6% | SK-MEL-5 melanoma 25.2% | UACC-62 melanoma 36.7% | SK-MEL-28 melanoma 41.7%

Nc1ccccc1NC(=O)c1ccc(NC(=O)C/C=C/c2cccnc2)cn1
active: SK-MEL-5 melanoma -75.9% | UACC-62 melanoma 0.71% | LOX IMVI melanoma 1.78% | SK-MEL-28 melanoma -34%
inactive: HCT-15 colon 21.4% | HT29 colon 12.9% | SNB-75 CNS 29.4% | SNB-19 CNS 33.1% | U251 CNS 15.6% | PC-3 prostate 31.6%

Nc1nc(Nc2ccccc2SSc2ccccc2Nc2nc(N)nc(-c3ccccc3)n2)nc(-c2ccccc2)n1
inactive: HCT-15 colon 48.5% | HT29 colon 111% | SNB-75 CNS 55.7% | SNB-19 CNS 74.5% | PC-3 prostate 42.9% | SK-MEL-5 melanoma 89.2% | UACC-62 melanoma 76.3% | SK-MEL-28 melanoma 93.9%
active: U251 CNS -22.7% | LOX IMVI melanoma -34.3%

COc1cc(/C=C/C(=O)c2ccc(NC(=O)CSc3nnc(-c4ccc(-c5nc6ccc(Cl)cc6[nH]5)cc4)o3)cc2)cc(OC)c1OC
inactive: HCT-15 colon 53.7% | HT29 colon 106% | SNB-75 CNS 88.4% | SNB-19 CNS 89% | U251 CNS 88.5% | PC-3 prostate 92.2% | SK-MEL-5 melanoma 94.1% | UACC-62 melanoma 74.2% | LOX IMVI melanoma 88.6% | SK-MEL-28 melanoma 88.3%

Cc1ccc(C2=Nn3c(nnc3-c3ccccc3)SC2)cc1
inactive: HCT-15 colon 23% | SNB-19 CNS 31.4% | U251 CNS 25.5% | PC-3 prostate 35.2% | SK-MEL-5 melanoma 21.5% | UACC-62 melanoma 41.4% | LOX IMVI melanoma 49% | SK-MEL-28 melanoma 76.2%
active: HT29 colon 4.8% | SNB-75 CNS -4.24%

CC1(C)NCCC[C@]2(C)[C@H]3C/C(=N\O)C4[C@@H]5C[C@@](C)(CO)CC[C@]5(C)CC[C@@]4(C)[C@]3(C)CC[C@@H]12 (stereo not given in full)
inactive: HCT-15 colon 93.1% | HT29 colon 88.9% | SNB-75 CNS 75.1% | SNB-19 CNS 96.6% | U251 CNS 87.3% | PC-3 prostate 88.9% | SK-MEL-5 melanoma 98.7% | UACC-62 melanoma 95.2% | LOX IMVI melanoma 101% | SK-MEL-28 melanoma 103%

CCO/C=N/C1=C(C#N)C(c2ccc(Cl)cc2)c2sc3c(C)cccc3c2O1 (stereo not given)
active: HT29 colon 4.77% | SNB-75 CNS -5.08% | UACC-62 melanoma 9.19%
inactive: HCT-15 colon 12.5% | SNB-19 CNS 18.4% | U251 CNS 20.7% | PC-3 prostate 12% | SK-MEL-5 melanoma 30.7% | LOX IMVI melanoma 22.1% | SK-MEL-28 melanoma 60.5%

CC(C)(C)c1ccc(C(=O)Nc2sc3c(c2C(N)=O)CC/C(=N\O)C3)cc1
inactive: HCT-15 colon 10.4% | SNB-75 CNS 44.2% | SNB-19 CNS 26.7% | U251 CNS 17.9% | PC-3 prostate 18.7% | UACC-62 melanoma 12.7% | SK-MEL-28 melanoma 31.4%
active: HT29 colon 5.87% | SK-MEL-5 melanoma -29.4% | LOX IMVI melanoma 3.93%

C#CCn1cccc1CNc1ccc(OC)cc1
active: HCT-15 colon -79.2% | HT29 colon -50.4% | SNB-75 CNS -79.9% | SNB-19 CNS -90.1% | U251 CNS -74.6% | PC-3 prostate -93.3% | SK-MEL-5 melanoma -6.24% | UACC-62 melanoma -91.7% | LOX IMVI melanoma -84.8% | SK-MEL-28 melanoma -48.9%

CCn1c(SCC(=O)Nc2cccc(C(=O)/C=C/c3ccc(Br)cc3)c2)nc2ccccc2c1=O
inactive: HCT-15 colon 65% | HT29 colon 85.4% | SNB-75 CNS 73.8% | SNB-19 CNS 85.9% | U251 CNS 88.7% | PC-3 prostate 83.4% | SK-MEL-5 melanoma 91.7% | UACC-62 melanoma 73.9% | LOX IMVI melanoma 41.9% | SK-MEL-28 melanoma 98.2%

COC(=O)/C=C/c1c(C2(C)NC(=O)c3ccccc3N2)c(=O)oc2ccc(Cl)cc12 (stereo not given)
inactive: HCT-15 colon 91.4% | HT29 colon 96% | SNB-75 CNS 74% | SNB-19 CNS 90.7% | U251 CNS 88% | PC-3 prostate 89.2% | SK-MEL-5 melanoma 91.4% | UACC-62 melanoma 75.4% | LOX IMVI melanoma 97% | SK-MEL-28 melanoma 97.6%

COc1ccc(NC2=C(Cl)C(=O)c3nc(C)ccc3C2=O)cc1OC
inactive: HCT-15 colon 82.3% | HT29 colon 110% | SNB-75 CNS 111% | SNB-19 CNS 94.6% | U251 CNS 106% | PC-3 prostate 70.6% | SK-MEL-5 melanoma 86.6% | UACC-62 melanoma 71.8% | SK-MEL-28 melanoma 102%
active: LOX IMVI melanoma -3.09%

O=C(NNc1nc2cc(F)ccc2n2c(CN3CCCC3)ccc12)c1cnccn1
inactive: HCT-15 colon 23% | HT29 colon 24% | SNB-75 CNS 65% | SNB-19 CNS 25.2% | U251 CNS 19.8% | PC-3 prostate 21.4% | SK-MEL-5 melanoma 22.3% | UACC-62 melanoma 17.9% | SK-MEL-28 melanoma 30.8%
active: LOX IMVI melanoma 3.56%

O=C(CN1CCN(c2cc(=O)n(-c3ccccc3)c3ccccc23)CC1)Nc1ccc(F)cc1
inactive: HCT-15 colon 69.2% | HT29 colon 81% | SNB-75 CNS 77.2% | SNB-19 CNS 77.3% | U251 CNS 80.2% | PC-3 prostate 64.6% | SK-MEL-5 melanoma 16.9% | UACC-62 melanoma 55.3% | LOX IMVI melanoma 67.4% | SK-MEL-28 melanoma 86.2%

CN(C)CCCOc1ccc2c(c1)CN(C(=O)c1cc(C(=O)N3Cc4cccc(F)c4C3)ccc1O)C2
inactive: HCT-15 colon 88.5% | HT29 colon 106% | SNB-75 CNS 95% | SNB-19 CNS 101% | U251 CNS 98.4% | PC-3 prostate 102% | SK-MEL-5 melanoma 98.2% | UACC-62 melanoma 96.3% | LOX IMVI melanoma 91.8% | SK-MEL-28 melanoma 104%

CCn1c(SCC(=O)Nc2cccc(C(=O)/C=C/c3ccc(C)cc3)c2)nc2ccccc2c1=O
inactive: HCT-15 colon 49.2% | HT29 colon 65.8% | SNB-75 CNS 93.3% | SNB-19 CNS 81.2% | U251 CNS 80.1% | PC-3 prostate 60.7% | SK-MEL-5 melanoma 90% | UACC-62 melanoma 70.1% | LOX IMVI melanoma 37.6% | SK-MEL-28 melanoma 95.8%

O=C(O)c1ccc(-n2cc(CNc3cccc(Cl)c3)c(-c3ccc(F)cc3)n2)cc1
inactive: HCT-15 colon 80.7% | HT29 colon 111% | SNB-75 CNS 120% | SNB-19 CNS 99.3% | U251 CNS 101% | PC-3 prostate 94% | SK-MEL-5 melanoma 91.7% | UACC-62 melanoma 74.3% | LOX IMVI melanoma 74.2% | SK-MEL-28 melanoma 101%

O=C(CCn1c[n+](CC(=O)c2ccc(-c3ccccc3)cc2)c2ccccc21)Nc1cccc2cccnc12
inactive: HCT-15 colon 93.8% | HT29 colon 51.8% | SNB-75 CNS 41% | SNB-19 CNS 41.6% | U251 CNS 42.9% | PC-3 prostate 30.9% | SK-MEL-5 melanoma 20.8% | UACC-62 melanoma 15.1% | LOX IMVI melanoma 57.9% | SK-MEL-28 melanoma 38.9%

CCn1c(SCC(=O)Nc2cccc(C(=O)/C=C/c3ccccc3Cl)c2)nc2ccccc2c1=O
inactive: HCT-15 colon 55.2% | HT29 colon 67.1% | SNB-75 CNS 89.5% | SNB-19 CNS 82.3% | U251 CNS 73.4% | PC-3 prostate 75.4% | SK-MEL-5 melanoma 93.5% | UACC-62 melanoma 79.9% | LOX IMVI melanoma 27.6% | SK-MEL-28 melanoma 98.3%

N=c1c2cc(-c3ccccc3)oc2ncn1/N=C/c1ccc(Br)cc1
inactive: HCT-15 colon 57.9% | HT29 colon 102% | SNB-75 CNS 58% | SNB-19 CNS 74.9% | U251 CNS 45.9% | PC-3 prostate 75.3% | SK-MEL-5 melanoma 97.1% | UACC-62 melanoma 90.4% | LOX IMVI melanoma 45.3% | SK-MEL-28 melanoma 77.8%

Cc1ccc2c(c1)Oc1nc(N)c(C#N)c(N)c1C2Sc1ccc(F)cc1 (stereo not given)
active: HCT-15 colon -77.9% | HT29 colon -38.6% | SNB-75 CNS -14.1% | SNB-19 CNS -98.2% | U251 CNS -95.9% | PC-3 prostate -96.8% | SK-MEL-5 melanoma -95.4% | UACC-62 melanoma -93.5% | LOX IMVI melanoma -93.1% | SK-MEL-28 melanoma -98.9%

COC[C@]12CCC(C)(C)C[C@H]1C1=CC[C@@H]3[C@@]4(C)CCCNC(C)(C)[C@@H]4CC[C@@]3(C)[C@]1(C)CC2
inactive: SNB-75 CNS 12%
active: HCT-15 colon -86.5% | HT29 colon -28% | SNB-19 CNS -2.59% | U251 CNS -58.1% | PC-3 prostate 0.7% | SK-MEL-5 melanoma -98.1% | UACC-62 melanoma -74% | LOX IMVI melanoma -94.6% | SK-MEL-28 melanoma -79.4%

CCO/C=N/C1=C(C#N)C(c2ccc(F)cc2)c2sc3c(C)cccc3c2O1 (stereo not given)
inactive: HCT-15 colon 11.9% | SNB-19 CNS 18.2% | U251 CNS 21.8% | PC-3 prostate 14.5% | UACC-62 melanoma 12.8% | SK-MEL-28 melanoma 56.2%
active: HT29 colon 9.76% | SNB-75 CNS 8.13% | SK-MEL-5 melanoma 4.34% | LOX IMVI melanoma 9.65%

C/C(=N\O)[C@H]1C[C@]23CC[C@]4(C)[C@H](CC[C@@H]5[C@@]6(C)CC/C(=N/O)C(C)(C)[C@@H]6CC[C@]54C)[C@H]2[C@H](C)C1(C)OC3
inactive: HCT-15 colon 105% | HT29 colon 113% | SNB-75 CNS 72% | SNB-19 CNS 97.7% | U251 CNS 110% | PC-3 prostate 94.8% | SK-MEL-5 melanoma 100% | UACC-62 melanoma 89.7% | LOX IMVI melanoma 98.2% | SK-MEL-28 melanoma 110%

COc1cc2c(cc1OC)C(Sc1ccc(C)cc1)c1c(nc(N)c(C#N)c1N)O2 (stereo not given)
inactive: SNB-75 CNS 29%
active: HCT-15 colon -74.3% | HT29 colon -21.2% | SNB-19 CNS -68.9% | U251 CNS -69.9% | PC-3 prostate -71.1% | SK-MEL-5 melanoma -94.6% | UACC-62 melanoma -45% | LOX IMVI melanoma -90.5% | SK-MEL-28 melanoma -80.3%

O=C(CN1CCN(c2cc(=O)n(-c3ccccc3)c3ccccc23)CC1)Nc1cccc(C(F)(F)F)c1
inactive: HCT-15 colon 48.5% | HT29 colon 70.8% | SNB-75 CNS 65.5% | SNB-19 CNS 70.9% | U251 CNS 71.6% | PC-3 prostate 42.1% | SK-MEL-5 melanoma 14.4% | UACC-62 melanoma 57.2% | LOX IMVI melanoma 66.1% | SK-MEL-28 melanoma 75.1%
